Measured values reported in PubChem BioAssay AID1159580 (chemical genetic matrix, 2015).
Out of some 5,500 compounds screened, about 2,000 (36%) were called active. Inconclusive results (about 18%) are left out. Cut-off read from the data, not from the text of the source: active = normalized growth mostly below about 0.91 (no sharp cut-off); inconclusive = no clear call, values can overlap the other calls; inactive = mostly above about 0.92. This is one part of the list.

Assay: chemical genetic growth profiling, strain panel (AID 1159580);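 note: tested at 20 µM; growth read once vehicle control cultures reached saturation at 30 °C; 1 = growth at the plate median or of vehicle wells; lower values mean less growth of the strain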
Details: S. cerevisiae deletion strains, growth OD
[1] = locus YAL013W, strain DEP1, hits give low values
[2] = locus YDR150W, strain NUM1, hits give low values
[3] = locus YMR263W, strain SAP30, hits give low values
[4] = locus YMR307W, strain GAS1, hits give low values
[5] = locus YNL153C, strain GIM3, hits give low values

Measured: normalized growth

COc1ccc(-n2c(SCc3ccc(Br)cc3)nnc2-c2ccco2)cc1
inactive: [1] 0.972 | locus YBR229C, strain ROT2, hits give low values 1 | locus YDL101C, strain DUN1, hits give low values 1 | [2] 0.962 | locus YEL061C, strain CIN8, hits give low values 1.01 | locus YGR078C, strain PAC10, hits give low values 0.987 | locus YGR229C, strain SMI1, hits give low values 0.978 | locus YHR030C, strain SLT2, hits give low values 0.79 | locus YHR087W, strain rtc3, hits give low values 0.996 | locus YJL187C, strain SWE1, hits give low values 1.01 | locus YJR043C, strain POL32, hits give low values 0.98 | locus YJR075W, strain HOC1, hits give low values 0.969 | locus YLR039C, strain RIC1, hits give low values 0.803 | locus YLR058C, strain SHM2 (second series), hits give low values 0.989 | locus YLR085C, strain ARP6, hits give low values 0.947 | locus YML094W, strain GIM5, hits give low values 0.993 | locus YMR219W, strain ESC1, hits give low values 0.993 | [3] 0.989 | [4] 0.893 | [5] 0.996 | locus YNL298W, strain CLA4 (second series), hits give low values 0.917 | locus YNL322C, strain KRE1, hits give low values 0.984 | locus YNR030W, strain Alg12, hits give low values 0.966 | locus YOL006C, strain TOP1, hits give low values 0.889 | locus YPL055C, strain LGE1, hits give low values 0.976 | locus YPL241C, strain CIN2, hits give low values 0.986 | locus YPR135W, strain CTF4, hits give low values 0.844
active: locus YLR262C, strain YPT6, hits give low values 0.803

Cn1cnc2c(NC3CCCC3)ncnc21
inactive: [1] 0.992 | locus YAL040C, strain CLN3, hits give low values 0.993 | locus YCL061C, strain MRC1 (second series), hits give low values 1 | [2] 0.999 | locus YDR363W, strain ESC2, hits give low values 1 | locus YER002W, strain NOP16, hits give low values 1.01 | [3] 1 | [4] 0.989 | locus YNL128W, strain TEP1, hits give low values 1 | [5] 1.02 | locus YNL175C, strain NOP13, hits give low values 1.04 | locus YNL197C, strain WHI3, hits give low values 1 | locus YNL224C, strain SQS1, hits give low values 0.997 | locus YOR083W, strain WHI5 (second series), hits give low values 0.984
